Assay results: the supplement of paper PMC13380429

How the values were obtained:
[1] = tested on: Vero E6 infected with SARS-CoV-2; experiment: morphology score (similarity to uninfected cells); higher = more like uninfected cells; settings: 24 h
[2] = tested on: Vero E6 infected with SARS-CoV-2; experiment: SARS-CoV-2 infection rate relative to infected DMSO; higher = more infection, active = 60 or less; settings: 24 h

| Compound | morphology score [1] | SARS-CoV-2 infection rate [2] |
| --- | --- | --- |
| CCOC(=O)COc1ccc2c(=O)cc(-c3ccccc3)oc2c1 [efloxate] (10 µM) | 0.19 | 96.5% (inactive) |
| C[C@]12CCC(=O)C=C1CC[C@@H]1[C@@H]2[C@@H](O)C[C@@]2(C)[C@H]1CC[C@]2(O)C(=O)CO [hydrocortisone] (10 µM) | -0.144 | 122% (inactive) |
| O=C(/C=C/N1C[C@H]2C[C@@H]1CN2c1ccccn1)c1ccccc1O (10 µM) | -0.0425 | 116% (inactive) |
| C[C@@H](NC(=O)CCc1nc2ccccc2c(=O)[nH]1)c1ccccc1 (10 µM) | 0.239 | 95.5% (inactive) |
| NCC1OC(C23CC4CC(CC(C4)C2)C3)Cc2c1ccc(O)c2O (stereo not drawn) (0.833333 µM) | -0.0685 | 115% (inactive) |
| CSc1ccccc1OCC(O)CNC(C)C (stereo not drawn) [tiprenolol] (10 µM) | -0.224 | 110% (inactive) |
| NC(=O)C(c1ccccc1)(c1ccc(F)cc1)c1ccc(F)cc1 [senicapoc] (10 µM) | -0.127 | 114% (inactive) |
| CC[N+](CC)(CCCNC1=CC(=O)C(NCCC[N+](CC)(CC)Cc2ccccc2)=CC1=O)Cc1ccccc1 [benzoquinonium-dibromide] (10 µM) | -0.00889 | 113% (inactive) |
| N=C(N)NC(=O)Cc1c(Cl)cccc1Cl [guanfacine] (10 µM) | 0.255 | 86% (inactive) |
| COc1ccccc1N1CCN(CC(O)COc2cc(OC)c(OC)c(OC)c2)CC1 (stereo not drawn) [enciprazine] (10 µM) | 0.0687 | 110% (inactive) |
| CN1C/C=C/CCOc2cccc(c2)-c2ccnc(n2)Nc2cccc(c2)C1 (10 µM) | -0.0856 | 104% (inactive) |
| C[C@@H]1CC(=O)NN=C1c1ccc(NN=C(C#N)C#N)cc1 [levosimendan] (10 µM) | -0.109 | 117% (inactive) |
| CC(=O)Nc1ncc([N+](=O)[O-])s1 [nithiamide] (10 µM) | 0.0207 | 90% (inactive) |
| CC(C)OC(=O)[C@H](C)N[P@@](=O)(OC[C@H]1O[C@@H](n2ccc(=O)[nH]c2=O)[C@](C)(F)[C@@H]1O)Oc1ccccc1 (10 µM) | 0.087 | 108% (inactive) |
| N[C@@H](CSS(=O)(=O)O)C(=O)O [S-sulfo-L-cysteine] (10 µM) | 0.254 | 90% (inactive) |
| CC(C)(C)N1CCC(c2ccccc2)(c2ccccc2)CC1 [budipine] (10 µM) | 0.395 | 76.5% (inactive) |
| CCCCCCCCCCCCCCCCCC(=O)OCC(O)CO (stereo not drawn) [monostearin] (10 µM) | -0.0152 | 108% (inactive) |
| C[N+]1(CCCCC[N+]2(C)CCCC2)CCCC1 [pentolinium] (10 µM) | -0.0223 | 102% (inactive) |
| CC[C@H](C)[C@@H]1NC(=O)[C@H](Cc2ccc(OC)cc2)NC(=O)CCCSC[C@@H](C(=O)N2CCC[C@H]2C(=O)N[C@@H](CC(C)C)C(=O)NCC(N)=O)NC(=O)[C@H](CC(N)=O)NC(=O)[C@H](CCC(N)=O)NC1=O [carbetocin] (10 µM) | 0.123 | 118% (inactive) |
| O=C(Cn1ccnc1[N+](=O)[O-])NCCO [etanidazole] (10 µM) | 0.0673 | 94.5% (inactive) |
| C[N+]1(C)CCCC(OC(=O)C(O)(c2ccccc2)c2ccccc2)C1 (stereo not drawn) [mepenzolate] (10 µM) | 0.047 | 105% (inactive) |
| O=C(O)c1ccccc1C(=O)Nc1ccc(S(=O)(=O)Nc2nccs2)cc1 [phthalylsulfathiazole] (10 µM) | 0.162 | 102% (inactive) |
| c1ccc2[nH]c(-c3cscn3)nc2c1 [tiabendazole] (10 µM) | 0.157 | 111% (inactive) |
| CC(=O)OCC(=O)[C@@]12N=C(C)O[C@@H]1C[C@H]1[C@@H]3CCC4=CC(=O)C=C[C@]4(C)[C@H]3[C@@H](O)C[C@@]12C [Deflazacort (Calcort)] (10 µM) | 0.0216 | 97.5% (inactive) |
